HCV inh: HCV inhibition | Potency, µM (series often up to 41.8 µM), without a hit: at the highest dose activity change, negative = inhibition, usual class: inhibitors | actives 3.4% (n = 340,000) | AID 651820 | Huh7.5.1 HCVcc-Cre infection, luciferase reporter, 44 h; active means well fitted inhibition curve with a large enough effect; inconclusive means small, poorly fitted or top-dose-only effect, or another doubt; inactive means no such curve, though single readings can be large or run the other way; further: potency means the concentration at half of the fitted maximal effect
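Luciferase read-out (15 sec integration) after a 15 min room-temperature substrate step quantifies HCVcc-Cre infection. Cells, 1,000 per well, had compound added 4 h post-plating, then virus at ~0.5 moi, and were cultured 44 h.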
HCMV antiviral: inhibitors of human cytomegalovirus; HFF cells, HCMV-luciferase reporter, 72 h; active compounds read low; AID 1259415; actives 4.5% (n = 410,000); activity change, negative = inhibition, % at 57.5 µM; in the data active means activity change below about -60%; inconclusive means no clear call, values can overlap the other calls; inactive means above about -39%
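HFF cells seeded 16 h at 37C, treated with compounds, infected with luciferase-reporter HCMV at MOI 1 PFU/cell; luciferase read at 72 h post infection, normalized to buffer-only and Salinomycin controls.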
Vaccinia Venus: inhibitors of vaccinia virus (Venus reporter). AID 720580. Vaccinia virus Venus reporter expression, fluorescence. Potency, µM (series often up to 36.5 µM), for inactives: top-dose activity change, negative = inhibition, actives largely listed as inhibitors. actives 0.46% (n = 330,000); calls by dose curve; tested in A549 cells; further: potency means the concentration at half of the fitted maximal effect; nearly all actives have a fitted effect of over 30% in size
FMDV antiviral: foot and mouth disease virus antiviral activity; FMDV antiviral cell-based qHTS; actives 1.2% (n = 410,000); Potency, µM (series often up to 57.9 µM), without a hit: at the highest dose activity change, negative = inhibition, most hits filed as inhibitors; calls by dose curve; tested in HEK293T cells; further: read-out not given here; potency means the concentration at half of the fitted maximal effect; nearly all actives have a fitted effect of over 45% in size
VACV mCherry inh: vaccinia inhibition (mCherry reporter) | Vaccinia virus mCherry reporter infection, fluorescence | Potency, µM (doses to about 36.5 µM), for inactives: at the top dose activity change, negative = inhibition, actives largely listed as inhibitors | actives 0.63% (n = 310,000) | AID 720579; calls by dose curve; tested in A549 cells; further: potency means the concentration at half of the fitted maximal effect; nearly all actives have a fitted effect of over 35% in size
Starred values were filed as active, the others as inactive; i = inactive; ? = inconclusive; nt = no result given; [ ] = remark or other dose. Hits are enriched below; roughly 7.3% of the tested compounds scored in any of these assays. On the % scale 0 is the no-effect control and ±100 the full control effect.

SMILES	HCV inh	HCMV antiviral	Vaccinia Venus	FMDV antiviral	VACV mCherry inh
CC(=O)Nc1ccc(NC(=O)C2CCN(c3cnccn3)CC2)cc1	nt	-9.4	4.0%	-0.3%	-3.2%
O=C(COC(=O)/C=C/c1cccs1)NC1CC1	17.9%	-60.4*	-8.0%	-15.7%	i
C[C@]12c3[nH]c4cc(-c5ccco5)ccc4c3CCN1C(=O)[C@@H](CC(=O)NCc1cccc(C(F)(F)F)c1)C[C@@H]2C(=O)N1CCCCC1	?	-34.3	?	?	11.2µM*
CCc1c(C)sc2c1CCN(C(=O)Nc1ccc(F)c(Cl)c1)C2c1ccc(F)cc1 (centres undefined)	nt	-103.7*	-2.5%	39.8µM*	-19.1%
CCN1CCN(c2cc(C)c3cc(NC(=S)N4CCCC(C)C4)ccc3n2)CC1 (centres undefined)	?	-71.2*	-10.9%	-17.8%	?
COC(=O)c1ccc(NS(=O)(=O)c2cc3c4c(c2)CCN4C(=O)CC3)cc1	-8.0%	-32.2	-9.8%	21.0%	-13.6%
CC(=O)Nc1cccc(C(=O)/C=C/c2ccc[nH]2)c1	5.6%	28.0	nt	57.3%	nt
C=C(C(=O)c1ccccc1)C(C(=C)C(=O)c1ccccc1)c1ccc(OC)cc1	3.55µM*	-99.8*	nt	28.2µM*	nt
OCCC1CN(Cc2ccc(Oc3ncccn3)cc2)CCN1Cc1ccc(F)c(F)c1 (centres undefined)	-3.3%	-21.9	nt	-22.7%	nt
CCOc1ccc(Br)cc1CNc1ccc2c(c1)OCCO2	11.2µM*	-64.9*	-5.5%	-19.2%	-7.5%
O=C(Nc1cccc(NC(=O)c2cccs2)c1)c1ccc([N+](=O)[O-])o1	10µM*	-92.3*	?	-21.6%	?
CN(C)CCNC(=O)c1cccc(-c2cnc3c(NC=O)cc(-c4cccs4)cn23)c1	nt	-87.4*	-8.0%	12.9%	16.3%
O=C(CCN1CC2CCC(CC2)C1)c1cccs1	?	19.6	-7.5%	25.1µM*	i
COc1cc2nc(NC(=O)c3ccc(S(=O)(=O)N4CCc5ccccc54)cc3)sc2cc1OC	nt	-71.8*	-17.6%	?	-26.6%
c1ccc2c(c1)OCC(c1csc3ncnc(N4CCCCC4)c13)O2 (centres undefined)	5.1%	-87.7*	3.1%	31.6µM*	-8.6%
Cc1c(/C(O)=C2/C(=O)C(=O)N(Cc3cccnc3)C2c2ccccn2)cnn1-c1ccccc1 (centres undefined)	-0.7%	-76.4*	7.6%	3.98µM*	-9.3%
O=C(Cn1c(=O)n2nc(-c3ccccc3)nc2c2ccccc21)Nc1ccccc1C(F)(F)F	nt	23.9	-4.2%	4.3%	-3.0%
Cc1ccccc1Cn1c(O)c(N=NC(=S)Nc2ccccc2F)c2ccccc21	2.24µM*	?	nt	-8.0%	nt
Cc1sc2ncnc(N3CCN(C(=O)c4ccco4)CC3)c2c1C	?	-67.1*	-20.0%	-21.0%	-4.6%
Cc1ccc(Cl)cc1N(C)C(=O)Cn1ncc2c([nH]c3ccccc32)c1=O	-16.4%	-69.2*	-2.8%[7.34 µM]	-4.2%	-9.3%[7.34 µM]
O=c1c2ccccc2nc(/C=C/c2ccc([N+](=O)[O-])o2)n1-c1ccc(O)cc1	?	-100.5*	-24.8%	?	3.55µM*
CCN(CCCNC(=O)c1ccc(Sc2ccc(F)cc2)c(NC(C)=O)c1)c1ccccc1	nt	34.5	-14.2%	-4.2%	-13.0%
CC(C)C[C@H](NC(=O)c1nc[nH]c1C(=O)NCC(=O)OC(C)(C)C)C(=O)OCc1ccccc1	-16.8%[8.37 µM]	40.1	-2.5%	-25.6%	?
O=C(NCCN1CCN(c2cccc(Cl)c2)CC1)c1ccc(CSc2nc3ccncc3[nH]2)cc1	?	-79.4*	-15.2%	-21.7%	-10.5%
O=C(NCCCCc1ccccc1)c1cccc(NC(=O)c2ccccc2)c1	-59.8%	-0.3	-25.9%	3.8%	-5.0%
SMILES	HCV inh	HCMV antiviral	Vaccinia Venus	FMDV antiviral	VACV mCherry inh
O=C(Nc1cc([N+](=O)[O-])ccc1Cl)C(Sc1ccccc1)c1ccccc1 (centres undefined)	-19.6%	?	-8.8%	?	-19.4%
COc1ccccc1CNC(=O)c1nnn(CC(=O)Nc2c(C)cccc2C)c1N	nt	-13.8	-21.1%	14.7%	-6.2%
Cc1ccc(Cl)c2c1NC(=O)C2=O	1.0%	-12.2	7.6%	15.8%	-5.3%
CC(C)(C)NC(=O)C(c1ccc(O)cc1)N(C(=O)Cn1nnc(-c2ccc(F)cc2)n1)c1ccccc1F (centres undefined)	4.47µM*	-12.2	nt	-1.0%	nt
CCOC(=O)c1c(C)[nH]c(CCC(=O)NCc2cc(Br)ccc2OC)c1C	nt	9.8	-3.4%	4.6%	-8.2%
COc1cc(OC)cc(C(=O)NC(C)CNc2ccc(Cl)cc2[N+](=O)[O-])c1 (centres undefined)	-19.4%	9.5	nt	-13.0%	nt
CCOC(=O)c1cnc2c(OC)cccc2c1N1CC(C)CC(C)C1 (centres undefined)	12.6µM*	?	nt	?	nt
Oc1ccc(-c2[nH]ncc2-c2ccc(Cl)cc2)c(O)c1	?	-32.9	nt	-14.7%	nt
COC(=O)[C@]1(Cc2ccccc2)N[C@H](c2ccc(-c3ccc(F)cc3)cc2)[C@@H]2C(=O)N(C)C(=O)[C@@H]21	11.2µM*	2.5	?	?	-16.2%
Cc1c(OCC(=O)N2CCC(C(=O)NCCCC(=O)O)CC2)ccc2c1oc(=O)c1ccccc12	?	?	nt	-2.6%	nt
COc1ccccc1C1C(C(=O)Nc2ccccc2)=C(C)Nc2nc(-c3ccccc3)nn21 (centres undefined)	nt	?	5.3%	-30.4%	2.4%
COc1ccccc1Oc1cn[nH]c1-c1ccc(OCC(=O)NN)cc1O	10.0%	-4.8	nt	-19.6%	nt
CCN(CC)C(=O)c1cccc(-c2csc(C(O)c3cccc(OC)c3)n2)c1 (centres undefined)	nt	?	-15.2%	?	i
CC1=NN(c2nc3ccccc3[nH]2)C(=O)/C1=C/N(C)C	?	nt	-11.7%	?	i
COc1ccc(C(=O)c2cn(CC(=O)Nc3cc(C)ccc3C)c3nc(C)ccc3c2=O)cc1	nt	9.3	-1.9%	-4.3%	-10.7%
CCOc1ccccc1CNC(=O)CCC(=O)N1CCSc2ccccc21	nt	-74.8*	-13.8%	-11.3%	-11.3%
CC(C)COP(=O)(c1ccc(N(C)C)cc1)C(O)c1ccccc1 (centres undefined)	9.9%	-3.3	-4.1%	8.8%	-17.8%
O=C(O)c1cc(N/N=C/c2ccc3c(c2)OCO3)ccc1Cl	5.1%	97.9	-7.8%	14.1µM*	-17.0%
Cc1cc(NC(=O)c2ccc3c(c2)OCO3)ccc1NC(=O)c1ccccc1	?	19.6	-18.1%	7.94e-05µM*	-28.2%
O=c1c2ccccc2nnn1CSc1nc2cc(Cl)ccc2c(=O)n1Cc1ccco1	19.8%	30.8	nt	15.2%	nt
CCOc1ccc(CN2CCN(C(=O)c3cccc(F)c3)CC2)cc1	11.2µM*	?	-22.7%	nt	-24.5%
COc1ccc(S(=O)(=O)N2CCCC(C(=O)NCc3ccncc3)C2)cc1Cl (centres undefined)	-24.9%	-65.8*	-11.8%	nt	-9.3%
COc1ccc([N+](=O)[O-])c(S(=O)(=O)c2ccc(Cl)cc2)n1	?	-100.5*	10µM*	12.6µM*	?
CC(C)CN(C(=O)CSc1ccc2c(c1)OCCO2)c1c(N)n(CC(C)C)c(=O)[nH]c1=O	9.7%	-18.8	-10.7%	-17.6%	i
Cc1cccc(NC(=O)CSc2cccc3cccnc23)c1C	-8.6%	-6.9	-21.0%	-12.8%	-7.6%
CN(C)C/C=C(\c1ccc(Br)cc1)c1cccnc1	?	-6.9	-14.5%	-17.3%	i
O=C(COC(=O)CC(c1ccccc1)c1ccccc1)NCc1ccc(Cl)cc1	-7.3%	20.9	-12.0%	35.5µM*	-6.1%
